{
  "source": "PubChem BioAssay AID1379",
  "about": "(National Center for Advancing Translational Sciences (NCATS), 2008)",
  "note": "The campaign covered roughly 200,000 compounds. About 560 (0.28%) were called active. Entries that show only a call come without a potency. For the sample, actives were picked, then their nearest neighbours and some compounds at random. Values without a mark were called inactive. Calls come from the whole dose curve; as a rule, active = well fitted inhibition curve with a large enough effect; inconclusive = small, poorly fitted or top-dose-only effect; inactive = flat fitted curve, though single readings scatter. Potency is the fitted concentration of half-maximal effect.",
  "data": [
    {"target": "Luciferin 4-monooxygenase (Photuris pensylvanica) (UniProt Q27757)", "experiment": "Counterscreen for Luciferase (Kinase-Glo TM) Inhibition; note: nearly all actives have a fitted effect of over 60% in size", "settings": "ATP luminescence, 8 min; series mostly up to 38.3 µM", "description": "NCGC Assay Overview: NIH Molecular Libraries Screening Centers Network [MLSCN] NIH Chemical Genomics Center [NCGC] MLSCN Grant: None Luciferase (Kinase-Glo, Promega Corporation) was assayed for its ability to generate light using ATP and luciferin as substrates. The ATP concentration in the assay (10 uM) was within the linear range of enzyme activity for the assay conditions used.\nNCGC Assay Protocol Summary: Four uL of substrate mix (final concentration, 50 mM imidazole pH 7.2, 50 mM KCl, 7 mM MgCl2, 10 uM ATP, 0.01% Tween 20, 0.05% BSA) was dispensed into white 1536 well plates. Twenty-three nL of compound was delivered by a pin tool and 2 uL of luciferase detection mix (Kinase-Glo, Promega)) was added. Following 8-minute incubation at ambient temperature, luminescence was measured by a ViewLux (Perkin Elmer) at 5 seconds exposure/plate.", "values": [
      {"smiles": "c1csc(-c2nc(-c3ccncc3)no2)c1", "activity change, negative = inhibition": "inactive"},
      {"smiles": "C[C@H]1Cc2c(-c3ccccc3)nc3c(c2CO1)CN(S(=O)(=O)c1ccc(Cl)c2nonc12)CC3", "activity change, negative = inhibition": "-6.5% [at 7.66 µM]"},
      {"smiles": "c1ccc2[nH]c(-c3nc4ccccc4[nH]3)nc2c1", "Potency": "11.2 µM (active)"},
      {"smiles": "C=CCC(C)(O)c1ccco1", "note": "(stereo not given)", "activity change, negative = inhibition": "inactive"},
      {"smiles": "Cc1occc1C(=O)Nc1nnc(C2CCCCC2)s1", "activity change, negative = inhibition": "inactive"},
      {"smiles": "CCCCC/C=C\\C/C=C\\C/C=C\\CCCCC(=O)NCC(=O)O", "activity change, negative = inhibition": "inactive"},
      {"smiles": "Cc1ccnc(NC(=O)c2ccoc2C)c1", "Potency": "6.31 µM (active)"},
      {"smiles": "CC1=C2[C@@H](O)[C@H]([C@@H](C)C(=O)NCCC(C)C)CC[C@@]2(C)C=CC1=O", "activity change, negative = inhibition": "inactive"},
      {"smiles": "COc1ccc(/C=C2\\NC(=O)[C@@H]3Cc4ccccc4CN3C2=O)cc1", "activity change, negative = inhibition": "inactive"},
      {"smiles": "C/C=C(\\C)C(=O)O[C@H]1CC(C)=C2C(=O)C=C(C)C2[C@@H]2OC(=O)[C@@](C)(OC(=O)C=C(C)C)C21", "note": "(stereo not given in full)", "activity change, negative = inhibition": "inactive"},
      {"smiles": "COc1cccc(CC(=O)N2CCc3nc(COc4ccccc4)c4c(c3C2)CO[C@@H](C)C4)c1", "activity change, negative = inhibition": "-3.82% [at 7.66 µM]"},
      {"smiles": "COc1ccc(/C=C2\\CCc3ccccc3C2=O)c(OC)c1OC", "activity change, negative = inhibition": "inactive"},
      {"smiles": "COc1ccc(C(=O)NC(=S)Nc2ccc(N3CCCC3)cc2)cc1OC", "activity change, negative = inhibition": "inactive"},
      {"smiles": "CC1(C)O[C@@H]2C[C@@H]3[C@H]4C[C@@H](F)C5=CC(=O)C=C[C@]5(C)[C@@]4(F)[C@@H](O)C[C@]3(C)[C@]2(C(=O)CO)O1", "activity change, negative = inhibition": "inactive"},
      {"smiles": "COC(=O)C/C=C/[C@@H](C)[C@H](NC(=O)OCC(Cl)(Cl)Cl)c1ccccc1", "activity change, negative = inhibition": "inactive"},
      {"smiles": "O=C(Cc1cccs1)Nc1nnc(C2CC2)s1", "activity change, negative = inhibition": "inactive"},
      {"smiles": "CCc1cccc(OC2OC(CO)C(O)C(O)C2NC(C)=O)c1", "note": "(stereo not given)", "activity change, negative = inhibition": "inactive"},
      {"smiles": "C=C(C(C)=O)C(O)c1ccc([N+](=O)[O-])cc1", "note": "(stereo not given)", "activity change, negative = inhibition": "inactive"},
      {"smiles": "COc1cc(OC)c2c(c1)OC(=O)CC2c1cc(OC)c(OC)c(OC)c1", "note": "(stereo not given)", "activity change, negative = inhibition": "inactive"},
      {"smiles": "CC(C)C1=CC2=CC[C@H]3[C@](C)(C(=O)O)CCC[C@]3(C)C2CC1", "note": "(stereo not given in full)", "activity change, negative = inhibition": "inactive"},
      {"smiles": "c1c2c(cc3sc(N4CCCCC4)nc13)OCCO2", "Potency": "12.6 µM (active)"},
      {"smiles": "Cc1ccccc1-c1ccc(C(=O)O)s1", "activity change, negative = inhibition": "inactive"},
      {"smiles": "O=C(Nc1nnc(C2CC2)s1)c1ccccn1", "Potency": "10 µM (active)"},
      {"smiles": "O=C1/C(=C/c2cccs2)CCc2ccccc21", "Potency": "11.2 µM (active)"},
      {"smiles": "C=C/C1=C/Cc2ccccc2[C@H](C[N+](=O)[O-])C(C(=O)OC)(C(=O)OC)C1", "activity change, negative = inhibition": "inactive"},
      {"smiles": "COC(=O)C1=C(C(=O)OC)[C@@H]2N(C)c3ccccc3[C@@]23C[C@@H](C(=O)OC)N(S(=O)(=O)c2cccs2)C3=N1", "activity change, negative = inhibition": "-6.85% [at 7.66 µM]"},
      {"smiles": "C=CCC1CCC(=O)N2CCCC12", "note": "(stereo not given)", "activity change, negative = inhibition": "inactive"},
      {"smiles": "COc1nc(-c2ccc(Cl)cc2)ccc1-c1noc(-c2cccs2)n1", "activity change, negative = inhibition": "inactive"},
      {"smiles": "O=C(O)C1CCCN(CCC=C(c2ccccc2)c2ccccc2)C1", "note": "(stereo not given)", "activity change, negative = inhibition": "inactive"},
      {"smiles": "COc1cc(OC)c2c(-c3cccc(-c4cccc(N)c4)c3)cc(=O)oc2c1", "activity change, negative = inhibition": "-2.14% [at 39.9 µM]"},
      {"smiles": "COc1ccc(OC)c(N=Cc2c(O)[nH]c3ccccc23)c1", "activity change, negative = inhibition": "inactive"},
      {"smiles": "CN(c1ccc2nc3ccccc3c(=O)n2n1)C1CCCCC1", "Potency": "6.31 µM (active)"},
      {"smiles": "Cc1cccc(N=C2NN=C(c3c[nH]c4ccccc34)CS2)c1", "activity change, negative = inhibition": "inactive"},
      {"smiles": "CC(=O)CC(c1ccccc1)C1C(=O)Oc2ccccc2C1=O", "note": "(stereo not given)", "activity change, negative = inhibition": "inactive"},
      {"smiles": "Cc1nn2c3ccccc3nc2n(C)c1=O", "activity change, negative = inhibition": "inactive"},
      {"smiles": "COC(=O)N1C(/C=C/C=C/c2ccc(OC)cc2)=Cc2ccccc2C1CC(C)=O", "note": "(stereo not given)", "activity change, negative = inhibition": "-3.85% [at 7.66 µM]"},
      {"smiles": "N#Cc1cccc(CS(=O)(=O)c2nnnn2-c2cc(C(F)(F)F)cc(C(F)(F)F)c2)c1", "activity change, negative = inhibition": "inactive"},
      {"smiles": "C[C@@H]1C(c2ccc(F)cc2)=NN(c2ccc(Br)cc2)[C@H]1C(=O)N1CCOC1=O", "activity change, negative = inhibition": "inactive"},
      {"smiles": "COc1cccc(OC)c1C(=O)Nc1ccc(N2CCCCC2)cc1", "activity change, negative = inhibition": "inactive"},
      {"smiles": "Cc1ccsc1C(=O)OCC(=O)c1cc2ccccc2o1", "activity change, negative = inhibition": "inactive"},
      {"smiles": "CCCCC/C=C\\C/C=C\\C/C=C\\CCCCCCC(N)=O", "activity change, negative = inhibition": "inactive"},
      {"smiles": "COc1cccc([C@@H]2Oc3ccc(Br)cc3C(=O)[C@H]2OC(=O)NCCc2ccc(OC)c(OC)c2)c1", "activity change, negative = inhibition": "inactive"},
      {"smiles": "O=C(O)CCC(=O)O", "activity change, negative = inhibition": "inactive"},
      {"smiles": "COc1ccc(-c2nc3c(c4c2C[C@H](c2ccccc2)OC4)CN(C(=O)C2CC2)CC3)c(C)c1", "activity change, negative = inhibition": "-7.98% [at 7.66 µM]"},
      {"smiles": "COC(=O)CCCC1=CC2=C(c3ccccc3)C(=O)C(C)(OC(=O)C3CCCC3)C(=O)C2=CN1c1ccc(OC)cc1", "note": "(stereo not given)", "activity change, negative = inhibition": "-10.4% [at 7.66 µM]"}
    ]}
  ]
}
